# Test results as given in PubChem BioAssay AID912 (National Center for Advancing Translational Sciences (NCATS), 2007).
# Where “and” joins values, the source holds several entries; their conditions need not be identical. Equal entries are not always repeated. In all, about 70,000 compounds went through this assay and about 470 (0.67%) were called active. About 18% were inconclusive and are not listed. Calls follow the shape of the full dose curve. The sample as a whole holds a higher share of actives than the screen did.
# Test: qHTS Assay for Anthrax Lethal Toxin Internalization; also: nearly all actives have a fitted effect of over 50% in size
# Conditions: Cells, FRET ratio (460/530); series mostly up to 40 µM; activity change, negative = inhibition: at the top concentration
# % is scaled to controls: 0 for no effect and ±100 for the full control effect; potency is read from the fitted curve at half-maximal effect.
Compound,"activity change, negative = inhibition",Potency
COC(=O)C1=C(C)N(Cc2ccccc2)C2=C3C(=O)N(c4ccccc4)C(=O)C3[C@@](O)(C(=O)OC)C(=O)N2C1c1ccccc1 (some centres not stated),-8.4% [at 8 µM] (inactive) and -8.22% [at 8 µM] (inactive),–
O=C(Nc1ccccc1-c1nnn(CC(=O)N2CCN(c3ccccc3)CC2)n1)c1cccs1,-1.38% (inactive),–
COCCn1c(=O)c(-c2cccs2)nc2cncnc21,-5.15% (inactive),–
Cc1cc(C)cc(C#CC2C=CC(Oc3ccc(C4CCCC4)cc3)C(CO)O2)c1 (configuration not stated),-16.6% [at 8 µM] (inactive),–
COc1ccc(COC(=O)N/N=C2/C[C@@H](O)[C@@H](O)[C@@H]3[C@@H]4C(=O)N([C@@H](C)c5ccccc5)C(=O)[C@H]4CC[C@@H]23)cc1,-0.559% [at 8 µM] (inactive),–
CC(C)(C)[Si](OCC[C@@H]1C[C@@]1(C)[C@@H](NP(=O)(c1ccccc1)c1ccccc1)c1ccccc1)(c1ccccc1)c1ccccc1,-12% (inactive),–
CNC(=O)C1(C)C=CC2(CCCCC2)N1C(C)=O (configuration not stated),9.63% (inactive),–
Cc1nc2ccccc2c2oc(C(=O)NCCCN3CCC(C)CC3)cc12,–,5.01 µM (active)
CC(C)C[C@@H](CC(=O)N[C@@H](CCC(=O)O)CC(=O)O)NC(=O)[C@@H]1CCCC[C@H]1NC(=O)C[C@@H](NC(=O)C[C@H](CO)NC(=O)[C@@H]1CCCC[C@H]1N)C(C)C,-12% (inactive),–
Cn1c(=O)c(C(=O)Nc2ncccn2)c(O)c2ccccc21,-1.9% (inactive),–
Cc1ncc(CC(=O)n2cc(C(=O)c3cc(Cl)ccc3O)cn2)s1,-6.13% (inactive),–
COc1ccc(N2C(=O)c3cccc4cccc(c34)C2=O)nn1,–,7.94 µM (active)
CSc1nc2ccc(S(=O)(=O)N3CCc4ccccc43)cc2s1,-0.645% (inactive),–
C=CCOC(=O)c1ccccc1C(=O)OCC=C,15.7% (inactive),–
CC(C)[C@@H](CC(=O)N[C@@H]1CCNC[C@H]1C(=O)N[C@H](CC(=O)N[C@@H](CCC(=O)O)CC(=O)O)Cc1ccccc1)NC(=O)C[C@H](CO)NC(=O)[C@@H]1CNCC[C@H]1N,0.529% (inactive),–
COc1ccc2[nH]cc(CCNc3ncnc4ccc(-c5ccccc5CN(C)C)cc34)c2c1,-27.3% (inactive),–
COC(=O)[C@H]1C[C@@H]1[C@H](NC(=O)Oc1ccc(F)cc1)c1ccccc1,-6.54% (inactive),–
CN(Cc1ccco1)c1ncncc1-c1ccoc1,-7.98% (inactive),–
CC(=O)/C(C)=N\O,-14.4% (inactive),–
COc1ccc(-c2oc3cc(OC)ccc3c2C(=O)c2ccc(C#N)cc2)cc1,46.6% (inactive),–
C[C@@H]1C[C@H]2[C@@H]3C[C@H](F)C4=CC(=O)C=C[C@@]4(C)[C@]3(F)[C@H](O)C[C@]2(C)[C@@]1(O)C(=O)CO,2.5% [at 3.58 µM] (inactive),–

Compound,"activity change, negative = inhibition",Potency
COC(=O)C1(Cc2ccccc2)C=C2C(=C(C)C(=O)C2C)CN1 (configuration not stated),-3.34% (inactive),–
CCCNC(=O)OC[C@@H]1O[C@H](c2ccccc2)C=C[C@@H]1Oc1ccc(OC)cc1,-2.83% [at 8 µM] (inactive),–
COC(=O)[C@@]1(C)C=C[C@@H](Cc2ccccc2)N1C(C)=O,-17% (inactive),–
CO[C@H]1COC(=O)[C@H](Cc2ccccc2)NC(=O)C/C=C\[C@@H](C)[C@H](OC)COC(=O)C/C=C\[C@@H]1C,30% [at 8 µM] (inactive),–
COc1ccc2[nH]cc(CCNc3ncnc4ccc(-c5ccc(C(=O)N(C)C)cc5)cc34)c2c1,-21.2% (inactive),–
NCCCNCCCCN(CCCN)/[N+]([O-])=N/O,-22.3% (inactive),–
NS(=O)(=O)c1cc(C(=O)O)c(Cl)c([N+](=O)[O-])c1Cl,-7.65% [at 8 µM] (inactive),–
CCOC(=O)N1CCC(NC(=O)COc2cc(=O)n(C)c3ccccc23)CC1,4.09% (inactive),–
O=Cc1c(Cl)cccc1Cl,-0.409% (inactive),–
Cn1c(C(=O)N2CCC(C(N)=O)CC2)cc2c(=O)n(C)c3ccccc3c21,15% (inactive),–
COc1ccc(C(=O)N2CCC3(CCCN(C(c4ccccc4)c4ccccc4)C3)CC2)cc1,-11.5% (inactive),–
COc1ccc(Br)c2c1C[C@H](C(=O)O)CC2,-10.3% [at 8 µM] (inactive),–
C[C@@H](N)[C@@H](C)Cc1ccccc1,-3.08% [at 8 µM] (inactive),–
Cc1ccc2oc(=O)ccc2c1,-13.3% (inactive),–
Cn1c(C(=O)NCCN2CCc3ccccc3C2)cc2c(=O)[nH]c3ccccc3c21,10.3% (inactive),–
CS(=O)(=O)N1CCC2(CC1)CN(c1ccncc1)C2,3.25% (inactive),–
NCC[Se][Se]CCN,–,0.0794 µM (active)
O=C(O)c1nccnc1C(=O)Nc1ccc(Br)cn1,2.29% (inactive),–
CO/N=C\[C@@H](C)[C@H](OCc1ccccc1)C(C)C,1.89% [at 1.6 µM] (inactive),–
COc1cccc([C@H](O)Cn2cc(-c3ccc(CON=C(C)C)cc3)nn2)c1,-1.91% [at 8 µM] (inactive),–
OCCCNCc1ccccn1,9.72% [at 8 µM] (inactive),–
